In ChEMBL document CHEMBL3988442, “University of Dundee, Small-Polar-MMV Screening Library” (2021):

Each molecule was assayed against T1, Aspartate--tRNA(Asp/Asn) ligase (Mycobacterium tuberculosis (strain ATCC 25618 / H37Rv)) (UniProt P9WFW3) (assay: Assay for Asp RNA synthetase-1 from Mycobacterium tuberculosis). Details: 30 µM.
T1 sequence (whole entry): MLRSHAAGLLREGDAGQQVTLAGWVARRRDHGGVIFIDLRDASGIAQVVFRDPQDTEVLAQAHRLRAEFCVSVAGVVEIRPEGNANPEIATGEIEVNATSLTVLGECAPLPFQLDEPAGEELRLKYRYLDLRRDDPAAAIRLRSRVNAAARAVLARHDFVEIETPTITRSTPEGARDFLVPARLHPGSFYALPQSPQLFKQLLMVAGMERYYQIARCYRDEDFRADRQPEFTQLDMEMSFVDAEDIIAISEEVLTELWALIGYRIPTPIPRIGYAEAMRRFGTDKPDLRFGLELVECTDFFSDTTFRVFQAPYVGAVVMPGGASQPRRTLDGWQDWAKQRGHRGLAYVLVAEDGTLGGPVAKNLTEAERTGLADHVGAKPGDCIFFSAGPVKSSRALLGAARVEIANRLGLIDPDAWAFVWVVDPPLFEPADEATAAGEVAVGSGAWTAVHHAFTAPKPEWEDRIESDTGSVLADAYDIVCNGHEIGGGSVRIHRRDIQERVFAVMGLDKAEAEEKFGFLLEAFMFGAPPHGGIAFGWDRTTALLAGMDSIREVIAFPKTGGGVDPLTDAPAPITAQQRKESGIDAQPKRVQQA
Format: functional
Parameters: scale not given: in the data most compounds retested in dose-response had high values
With `CNC(=O)CS(=O)(=O)C1CCN(S(=O)(=O)c2ccccc2Br)CC1` the Percent Effect was -6.53%.
With `COc1ccc(C2CCCN2S(=O)(=O)N(C)CC(C)C)cc1` (stereo unspecified) the Percent Effect was 1.67%.
Molecule `O=C(CC1CC1)N1C[C@@H]2CCN(c3cnccn3)C[C@@H]2C1` has a Percent Effect of -5.94%.
`Cc1nc(C)c(C(=O)OCCNc2ncccc2C#N)s1` was tested, and the Percent Effect was 1.71%.
In the case of `Cc1ccc(CNC(=O)Nc2nnc(C)s2)cn1`, the Percent Effect is reported as 4.24%.
`COCC1CN(Cc2ccc(C)o2)Cc2cn(C)nc21` (stereo unspecified) gave a Percent Effect of 11.7%.
`c1cncc(COCc2nnc3n2CCN(Cc2ccsc2)C3)c1` gave a Percent Effect of -0.684%.
`FC(F)(F)c1cccc(C2(CNCc3ccncc3)CCOCC2)c1` gave a Percent Effect of 2.66%.
Work on `Cc1cc(CNC(=O)C2CCCCN2C(=O)OC(C)(C)C)no1` (stereo unspecified) yielded a Percent Effect of 0.607%.
With `COc1ccc2c(c1)OCC(CNC(=O)c1ccncc1)C2` (stereo unspecified) the Percent Effect was -2.83%.
Molecule `c1ccc(-c2cnc(CNC3CCCN(c4cccnn4)C3)o2)cc1` (stereo unspecified) has a Percent Effect of -3.48%.
Molecule `O=C(c1ccc(F)cc1Cl)N1CCC(Nc2cccnn2)CC1` has a Percent Effect of 4.05%.
In the case of `CC(C)Cc1noc(CN2CCN(c3nccs3)CC2)n1`, the Percent Effect is reported as -4.73%.
For `COc1cccc(CN(C)S(=O)(=O)N2CCOCC2)c1`, the Percent Effect was -0.479%.
For `CC(O)CN1CCN(C(=O)c2cn(-c3ccccc3Cl)nn2)CC1` (stereo unspecified), the Percent Effect was 3.29%.
With `CCn1ncc2c1CCCC2NCc1cccc2c1OCCO2` (stereo unspecified) the Percent Effect was -2.02%.
With `CCN(CC)C(=O)c1nnc2ccc(N3CCOCC3)cc2n1` the Percent Effect was -5.17%.
For `CCN1CC(C(=O)N2CCC(Oc3ccccc3Cl)CC2)CC1=O` (stereo unspecified), the Percent Effect was 2.64%.
`Cn1cc(C2CCCN2CCCc2nc(-c3cccs3)no2)cn1` (stereo unspecified) showed a Percent Effect of 0.756%.
Molecule `Cc1ccccc1C1(CNC(=O)NCCc2nnc3n2CCC3)CC1` has a Percent Effect of -1.38%.
Work on `Cn1cnc2c1C(COCc1ccccc1)N(Cc1ccncc1)CC2` (stereo unspecified) yielded a Percent Effect of 2.91%.
